Results on twelve compounds are retold here after PubChem BioAssay (EPA / NIEHS).

Inconclusive results are not listed. Active and inactive are the calls of the source. The calls were made as follows: active = hit-call score of the fitted dose curve at least 0.9, where 1 is the maximum; inconclusive = response in the unintended direction; inactive = score below 0.9.

zebrafish Thyroid Hormone Receptor beta (TRb), thrb (gene 30607), sequence (Q9PVE4 whole entry, looked up): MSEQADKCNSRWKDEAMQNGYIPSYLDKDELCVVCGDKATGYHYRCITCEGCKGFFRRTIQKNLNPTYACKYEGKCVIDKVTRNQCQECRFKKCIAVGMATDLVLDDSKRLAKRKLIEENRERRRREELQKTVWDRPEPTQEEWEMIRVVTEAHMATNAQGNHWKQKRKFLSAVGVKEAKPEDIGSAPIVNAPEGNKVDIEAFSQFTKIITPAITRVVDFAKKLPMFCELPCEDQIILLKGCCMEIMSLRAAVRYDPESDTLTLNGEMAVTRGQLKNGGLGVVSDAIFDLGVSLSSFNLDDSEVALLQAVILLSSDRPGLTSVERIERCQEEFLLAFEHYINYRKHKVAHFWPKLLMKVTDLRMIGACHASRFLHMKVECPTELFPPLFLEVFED

For this experiment, the target named is zebrafish Thyroid Hormone Receptor beta (TRb), thrb (gene 30607) (UniProt Q9PVE4). The experiment is described as follows: ATG_zfTRb_XSP2: Attagene TRANS-FACTORIAL Multi-Species (XSP1) HepG2 Assay for zebrafish Thyroid Hormone Receptor beta (TRb) (AID 2283836). How it is done:
ATG_XSP2_multi-species_TRANS is a cell-based, multiplexed assay created by modifying the existing Attagene TRANS-FACTORIAL system to include a panel of nuclear receptors from some or all the following species: human (Homo sapiens), mouse (Mus musculus), frog (Xenopus laevis), zebrafish (Danio rerio), chicken (Gallus gallus), and turtle (Chrysemys picta). The ECOTOX-FACTORIAL format uses HepG2, a human liver cell line, with measurements taken at 24 hours after chemical dosing in a 24-well plate. Xsp2 included 3 nM 6-alpha-fluorotestosterone and 1.5 nM norgestrel to stimulate the androgen receptor.ATG_zfTRb_XSP2 is one of 29 assay components measured or calculated from the ATG_XSP2_multi-species_TRANS assay. It is designed to make measurements of mRNA induction, a form of inducible reporter, as detected with fluorescence intensity signals by Reverse transcription polymerase chain reaction (RT-PCR) and Capillary electrophoresis technology.The assay endpoint ATG_zfTRb_XSP2 was analyzed in the positive analysis fitting direction relative to DMSO as the negative control and baseline of activity. Using a type of inducible reporter, measures of mRNA for gain-of-signal activity can be used to understand the reporter gene at the transcription factor-level as they relate to the gene TR. Furthermore, this assay endpoint can be referred to as a primary readout, because this assay has produced multiple assay endpoints where this one serves a reporter gene function. To generalize the intended target to other relatable targets, this assay endpoint is annotated to the nuclear receptor intended target family, where the subfamily is non-steroidal.
Human liver HepG2 cells are transiently transfected with multiple reporter transcription units (MRTUs) in 6-well plates using FuGene 6 reagent (Roche; 3 ml FuGene/1 mg DNA). The MRTU constructs are regulated by a cis-regulating element (promoter). […] A major difference between the CIS and TRANS system is that in CIS activities of endogenous TFs are measured, whereas the TRANS assay evaluates changes in activities of exogenous, chimeric NR-Gal4 proteins. […] At the end of 24 hour incubation, total RNA was isolated using TriZol reagent (Invitrogen). The isolated RNA is then reverse-transcribed using oligo(dT) primer and Mo-MLV reverse transcriptase (Invitrogen) with DNAse I (Ambion) treatment for 30 min. The one-tenth of the produced cDNA was amplified by PCR using Taq DNA polymerase (Invitrogen) and two reporter sequence-specific primers. The PCR products were fluorescently labeled by primer extension with 6-arboxyfluorescein (6-FAM) 5'-labeled reporter sequence-specific primer (2 min at 95 C, 20 s at 68 C and 10 min at 72 C) and these products were digested with 5U of HpaI (New England Biolabs) for 2h at 37 C. The fragments were purified using Qiaquick PCR columns (Qiagen), analyzed on an ABI 3130xL genetic analyzer (Applied Biosystems) with peak positions identified by using a set of X-rhodamine (ROX)-labeled MapMarker1000 molecular weight standards (BioVentures). The raw capillary electrophoresis data was processed using Attagraph software (Attagene).
On to `CCCCOC(=O)c1ccccc1C(=O)OCCCC`, for which the compound was called inactive.

Regarding `COP(=S)(OC)Oc1nc(Cl)c(Cl)cc1Cl`, the result was inactive.

Regarding `CO/C=C(/C(=O)OC)c1ccccc1Oc1cc(Oc2ccccc2C#N)ncn1`, the call was inactive.

For `COc1ccc(C(c2ccc(OC)cc2)C(Cl)(Cl)Cl)cc1`, the compound was classed as inactive.

As for `CCOP(=S)(OCC)SCn1c(=O)oc2cc(Cl)ccc21`, the result was inactive.

As to `CC(C)(C)c1ccc(CSc2cnn(C(C)(C)C)c(=O)c2Cl)cc1`, the call was inactive.

For `CCCCC(CC)COC(=O)c1ccccc1C(=O)OCC(CC)CCCC` (configuration not stated), the compound was called inactive.

Consider `OC(c1ccc(Cl)cc1)(c1cncnc1)c1ccccc1Cl` (configuration not stated), for which the result was inactive.

Consider `CCCN(CCC)c1c([N+](=O)[O-])cc(S(N)(=O)=O)cc1[N+](=O)[O-]`, for which the outcome was inactive.

`C=CC1(C)OC(=O)N(c2cc(Cl)cc(Cl)c2)C1=O` (configuration not stated): the compound was classed as inactive.

Regarding `C#CCOS(=O)OC1CCCCC1Oc1ccc(C(C)(C)C)cc1` (configuration not stated), the outcome was inactive.

As to `COC(=O)N(OC)c1ccccc1COc1ccn(-c2ccc(Cl)cc2)n1`, the compound was called inactive.
